# Measured values taken from publication PMC5540273 (PLoS ONE, 2017).
# Test system: FGR
# Conditions: concentration: 1 μM, replicates: in singlicate; n = 1
# 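Also: KINOMEscan kinase panel screen.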
row,SMILES,%Inh
1,CCS(=O)(=O)c1ccc(OC)c(Nc2nccc(-c3c(-c4cccc(NC(=O)c5c(F)cccc5F)c4)nn4ncccc34)n2)c1 [GSK326180],64%
2,COc1cc(Nc2nccc(-c3c(-c4cccc(NC(=O)c5c(F)cccc5F)c4)nn4ncccc34)n2)cc(OC)c1OC [GSK327238],99.1%
3,COc1ccc(-c2coc3ccc(-c4nnc(SCc5ccc(OC)c(C(F)(F)F)c5)o4)cc23)cc1,0%
4,Oc1cc(Nc2ccnc3cc(I)ccc23)ccc1F [GW552771],84%
5,O=c1[nH]cc(-c2ccc(N3CCOCC3)cc2)c2sc(-c3cn[nH]c3)cc12 [GSK2276055],0%
6,FC(F)(F)c1ccc(/C=C/c2cncnc2Nc2ccc3[nH]c(Cc4ccccc4)nc3c2)cc1 [GW709199],34%
7,Nc1ncnc2c1nc(-c1ccccc1)n2-c1ccccc1 [SKF-97293],31%
8,Cn1cc(-c2ccc3c(c2)CCN3C(=O)Cc2cccc(Cl)c2)c2c(N)ncnc21 [GSK2606590],35%
9,Cc1ccc(C(=O)Nc2ccc(Nc3ccnc4cc(-c5nccs5)ccc34)cc2O)cc1.Cl [GW494702],73%
10,COc1cc(Nc2ncc3c(C)nc(-c4cc5ccccc5[nH]4)n3n2)cc(OC)c1OC [GW869516],40%
11,COc1ccc(CNC(=O)NC2CCN(c3ccnc(Nc4ccc(F)cc4)n3)CC2)cc1 [GSK1379788],19%
12,CCn1c(-c2nonc2N)nc2c(C#CC(C)(C)O)nc(OC[C@H](N)c3ccccc3)cc21 [GSK943949],0%
13,Cl.c1ccc(-c2ccc3c(Nc4ccc5[nH]ncc5c4)ccnc3c2)nc1 [GW440137],30%
14,COc1cccc(-c2ccc3c(NC(=O)C4CC4)n[nH]c3n2)c1 [SB-710903],26%
15,COc1cccc(C(=O)Nc2cccc(Oc3ccc4nc(NC(=O)C5CC5)cn4n3)c2)c1,98%
16,CNC(=O)c1ccccc1Nc1nc(Nc2ccc(N3CCOCC3)cc2)ncc1Cl.Cl [GSK1576028],98.1%
17,O=C(Nc1cccc(Oc2ccc3nc(NC(=O)C4CC4)cn3n2)c1)c1ccccc1C(F)(F)F,55%

row,SMILES,%Inh
1,Cc1ccc(S(=O)(=O)Nc2ccc(Nc3nccc(Nc4cccc5[nH]ncc45)n3)cc2)cc1 [GSK581271],56%
2,Cc1cccc(NC(=O)Nc2ccc(Oc3ncnc4ccn(C)c34)cc2)c1,0%
3,CC(=O)Nc1nc2cnc(Nc3cc(NC(=O)c4cccc(C5(C#N)CC5)c4Cl)ccc3C)nc2s1,52%
4,COc1cccc(C2=C(Nc3ccc(Cl)c(C(=O)O)c3)C(=O)NC2=O)c1 [SB-390769],24%
5,CN(C)S(=O)(=O)c1cc(-c2ccc3nccc(-c4cccc(S(N)(=O)=O)c4)c3c2)cnc1N [GSK1669921],22%
6,O=C(Nc1ccccc1F)NC1CCN(c2ccnc(Nc3ccc(F)cc3)n2)CC1 [GSK1379800],18%
7,O=C(Nc1n[nH]c2cc(-c3ccoc3)ccc12)C1CC1 [SB-738481],22%
8,CSc1cccc2c(-c3ccncn3)c(-c3ccc(F)cc3)nn12 [GW514786],10%
9,CN(c1ccc(NC(=O)Nc2cc(C(F)(F)F)ccc2F)cc1)c1ccnc(Nc2ccc(S(N)(=O)=O)cc2)n1 [GW809893],94.7%
10,O=C(Nc1cccc(-c2nn3ncccc3c2-c2ccnc(Nc3ccccc3)n2)c1)c1c(F)cccc1F [GSK198271],97.2%
11,c1ccc(-c2n[nH]cc2Nc2ccnc3ccccc23)nc1 [GW694077],10%
12,Cl.Cl.NCC(C(=O)Nc1cc(Br)c(-c2ccnc3[nH]ccc23)s1)c1ccccc1 (stereo not drawn) [GSK1269851],55%
13,O=C(Nc1cccc(-c2nn3ccccc3c2-c2ccnc(Nc3cccc(C(F)(F)F)c3)n2)c1)c1c(F)cccc1F [GSK292658],92.5%
14,Cc1ccc(C)c(NC(=O)NC2CCN(c3ccnc(Nc4ccc(F)cc4)n3)C2)c1 (stereo not drawn) [GSK1379720],24%
15,COCCOCCOc1cc2ncc3c4ccc(C#N)cc4[nH]c3c2cc1OC,30%
16,CN1CCN(Cc2cccc(-c3ccc4c(Nc5ccc(Oc6ccccc6)cc5)ccnc4c3)c2)CC1 [GW578342],92.4%
